Molecules are shown by their SMILES. Values joined by “and” are separate entries in the source; they are usually repeats but may differ in a detail not shown here. Identical values can stand only once. In all, about 16,000 compounds went through this assay and about 2,600 (16%) were called active. Not shown: some 20% with an inconclusive outcome. The call rests on the fitted dose curve; in most records, active means well fitted curve in the direction sought with a large enough effect; inconclusive means small, poorly fitted or top-dose-only effect, or effect the other way; inactive means no such curve, though single readings can be large or run the other way. Shown is part of a subset that was picked to be rich in actives. More than one record can exist for a structure, and the calls need not agree.
On the % scale 0 is the no-effect control and ±100 the full control effect.

Cytochrome P450 2D6 (Homo sapiens), sequence (P10635 whole entry, looked up): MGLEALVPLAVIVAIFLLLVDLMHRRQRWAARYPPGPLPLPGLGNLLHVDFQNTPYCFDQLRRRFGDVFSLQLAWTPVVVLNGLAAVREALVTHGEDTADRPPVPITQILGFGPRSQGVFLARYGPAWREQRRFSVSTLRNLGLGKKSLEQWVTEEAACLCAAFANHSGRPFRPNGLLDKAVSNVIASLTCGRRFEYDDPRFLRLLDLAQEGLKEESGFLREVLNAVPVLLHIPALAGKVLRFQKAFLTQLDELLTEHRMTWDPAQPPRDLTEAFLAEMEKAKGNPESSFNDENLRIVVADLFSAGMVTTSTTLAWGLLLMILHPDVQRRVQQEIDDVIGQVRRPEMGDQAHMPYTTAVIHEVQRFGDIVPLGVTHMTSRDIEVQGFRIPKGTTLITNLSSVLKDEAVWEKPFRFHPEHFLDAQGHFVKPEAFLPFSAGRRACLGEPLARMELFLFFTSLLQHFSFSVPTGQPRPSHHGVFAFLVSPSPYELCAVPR

The experiment deals with Cytochrome P450 2D6 (Homo sapiens) (UniProt P10635). Kind of experiment: Cytochrome panel assay with activity outcomes. To be noted: recombinant CYP, pro-luciferin dealkylation, luminescence, p450-cyp2d6; series mostly up to 57.1 µM. As to the method:
The P450 gene superfamily is involved in the metabolism and clearance of xenobiotics. This assay used various human CYP P450 isozymes to measure the dealkylation of various pro-luciferin substrates to luciferin. The luciferin is then measured by luminescence after the addition of a luciferase detection reagent. Pro-luciferin substrate concentration in the assay was equal to its KM for its CYP P450 isozyme. Inhibitors and some substrates limit the production of luciferin, and decrease measured luminescence.
NCGC Assay Protocol Summary:
1, Reagent, 2 uL, Isozyme and Pro-Luciferin
2, Library compounds, 23 nl, 40 uM to 0.24 nM dilution series
3, Controls, 23 nl, Isozyme specific inhibitor
4, Reagent, 2 uL, NADPH regeneration solution
5, Incubation time, 60 min, Isozyme specific temperature
6, Reagent, 4ul, Detection reagent
7, Incubation time, 20 min, Isozyme specific temperature
8, Detection, 1 sec, ViewLux luminescent read
The luciferase-based P450-GloTM Screening Systems were obtained from Promega (Madison, WI) for CYP 1A2 (V9770), CYP 2C9 (V9790), CYP2 C19 (V9880), CYP 2D6 (V9890), and CYP 3A4 Luciferin-PPXE (V9910) and were adapted for 1,536-well microplates and an automated protocol. The control compounds furafylline for 1A2 (F124), sulfaphenazole for CYP 2C9 (S0758), ketoconazole for CYP 2C19 (K1003), quinidine for 2D6 (Q3625), and ketoconazole for 3A4 (K1003) were purchased from Sigma Aldrich (St. Louis, MO). Recombinant P450 enzymes were obtained from baculovirus constructs expressed in insect cells (BD/Gentest).
Medium-binding white solid Kalypsys plates used. Mixtures kept on ice. 1A2: 10 nM 1A2, 100 uM Luc-ME, 100 mM KPO4; 2C9: 10 nM 2C9, 100 uM Luc-H, 25 mM KPO4; 2C19: 5 nM 2C19, 10 uM Luc-H EGE, 50 mM KPO4; 2D6: 5 nM 2D6, 30 uM Luc-ME EGE, 100 mM KPO4; 3A4: 10 nM, 25 uM Luc-PPXE. All amounts are reflected in their final concentration, working concentration is 2x.
NADPH regeneration solution: 1.3 mM NADP+, 3.3 mM glucose-6-phosphate, 3.3 mM MgCl2, 0.4 U/mL glucose-6-phosphate dehydrogenase for all isozymes, 200 mM KPO4 for 3A4. Mixture prepared at RT but kept on ice during automated run.
RT incubation in auxilliary plate hotel for 1A2, 2D6, and 3A4; 37C for 2C9 and 2C19.
Keywords: P450, CYP1A2, CYP2C19, CYP2C9, CYP2D6, CYP3A4, Luciferase, MLSMR, MLSCN, NIH Roadmap, qHTS, NCGC
Turning to `CN1[C@@H]2CC[C@H]1CC(NC(=O)c1nn(C)c3ccccc13)C2` (stereo partly specified), the AC50 (as a rule, the concentration at which the activity in the assay is half-maximal) was “inactive”.

`Fc1ccccc1CCNCc1cccc(Cl)c1Cl`: the half-maximal activity concentration (AC50) is 79.4 nM (active).

Consider `CNC[C@H](O)c1ccc(O)c(OC)c1`, for which the AC50 entry was “inactive”.

In the case of `CC(C)c1ccc(C(c2c(O)c3ccccc3oc2=O)c2c(O)c3ccccc3oc2=O)cc1`, the activity, negative = inhibition is 2.43% [at 11.4 µM] (inactive).

In the case of `CCOP(=O)(CN(CC)CCNP(=O)(OCC)OCC)OCC`, the AC50 result was “inactive”.

Take `COc1cccc(-c2nc(CS(=O)CC(=O)N3CCC4(CC3)OCCO4)c(C)o2)c1` (stereo unspecified): the AC50 result was “inactive”.

Consider `CCCN(CCC)[C@@H]1CCc2ccc(O)cc2C1`, for which the AC50 was 794 nM (active) and inactive.

For the compound `CCS(=O)(=O)Nc1cccc(C(=C2CCCCC2)c2cnc[nH]2)c1`, the AC50 was 7940 nM (active).

In the case of `COc1ccc(OCC(=O)Nc2ccc(Cl)cc2C(=O)c2ccccc2)cc1`, the AC50 result is “inactive”.

In the case of `c1ccc2c(c1)Sc1ccccc1N2C[C@H]1CN2CCC1CC2`, the AC50 was 398 nM (active).

For `CN(C)c1ccc(NC(=O)CN2C(=O)CN=C(c3ccccc3)c3ccccc32)cc1`, the AC50 result is “inactive”.

Regarding `CC(C)N(CC[C@@](C(N)=O)(c1ccccc1)c1ccccn1)C(C)C`, the AC50 entry was “inactive”.

As to `N[C@H](CCl)C(=O)O`, the AC50 entry is “inactive”.

`Clc1cncc(N2CCNCC2)n1`: the AC50 result was “inactive”.

For the compound `CN1C[C@H](CO)C=C2c3cccc4[nH]cc(c34)C[C@@H]21`, the AC50 is 126 nM (active).

With `CCCN(C/C=C\I)[C@@H]1CCc2ccc(O)cc2C1`, the concentration at half-maximal activity (AC50) is 15.8 nM (active).

As to `CN1CCN(c2ncc3ncc(=O)n(C)c3n2)CC1`, the AC50 entry is “inactive”.

Consider `O=C(Cn1ncc2ccsc2c1=O)N1CCC2(CC1)OCCO2`, for which the AC50 result was “inactive”.

With `CC(=O)O[C@H]1CC[C@@]2(C)C(=CC[C@@H]3[C@H]2CC[C@]2(C)C(=O)CC[C@H]32)C1`, the AC50 entry is “inactive”.

For the compound `CC1CN=C(Nc2cccc3ccccc23)S1` (stereo unspecified), the half-maximal activity concentration (AC50) is 11200 nM (active).

In the case of `CCCCCC[C@H]1C(=O)O[C@H](C)[C@H](NC(=O)c2cccc(NC=O)c2O)C(=O)O[C@@H](C)[C@H]1OC(=O)CC(C)C`, the AC50 entry is “inactive”.

Consider `Cc1cc(Cc2cc(C)c(N)cc2N)c(N)cc1N`, for which the activity, negative = inhibition was -18.6% [at 11.4 µM] (inactive).

Take `CC1(C)CCC2=C(O1)c1ccccc1C(=O)C2=O`: the AC50 was 15800 nM (active).

Regarding `C[C@@H]1O[C@H](O[C@@H]2C[C@@H](O)[C@]3(CO)[C@H]4[C@H](O)C[C@]5(C)[C@@H](C6=CC(=O)OC6)CC[C@@]5(O)[C@@H]4CC[C@]3(O)C2)[C@@H](O)[C@H](O)[C@H]1O`, the AC50 is 50.1 nM (active).

As to `O=C(O)Cc1cnc[nH]1`, the AC50 result was “inactive”.

On to `CC1=C(C)[N+](=O)C2(O)CCCCC2(C)N1[O-]` (stereo unspecified), for which the AC50 entry was “inactive”.

In the case of `COC(=O)N1CCC2(CCN(CC(C)C)CC2)CC1`, the AC50 is 10000 nM (active).

For the compound `CCCCn1c(O)c(C=NCCN2CCCCC2)c(=O)[nH]c1=O`, the AC50 result was “inactive”.

In the case of `C[C@H]1CC[C@@]2(NC1)O[C@@H]1C[C@H]3[C@@H]4CC=C5C[C@@H](O)CC[C@]5(C)[C@@H]4CC[C@]3(C)[C@@H]1[C@@H]2C`, the AC50 entry was “inactive”.

As for `O=C(Nc1ccccc1)N1CC2(CCN(C(=O)Oc3ccccc3)CC2)C1`, the AC50 result was “inactive”.

With `CN(C)[C@@H]1C(=O)C(C(N)=O)=C(O)[C@]2(O)C(=O)C3=C(O)c4c(O)cccc4[C@@](C)(O)[C@H]3[C@H](O)[C@@H]12`, the activity, negative = inhibition was 0.652% [at 25.6 µM] (inactive).

Regarding `CCCN(CCC)C1Cc2cc(OC)c(OC)cc2C1`, the AC50 is 25.1 µM (active) and inactive.

For `CCCCc1ccc(C(=O)O)nc1`, the AC50 result is “inactive”.

For `COc1cc(CNC(=O)CCCC/C=C\C(C)C)ccc1O`, the AC50 result was “inactive”.

`O=[N+]([O-])O[C@H]1CO[C@H]2[C@H]1OC[C@@H]2O[N+](=O)[O-]`: the AC50 entry is “inactive”.

As to `Cc1o[nH]c(=O)c1C[C@H](N)C(=O)O`, the half-maximal activity concentration (AC50) entry was “inactive and 15.8 µM (active)”.

As for `CC(=O)O[C@H]1C[C@@H](O[C@@H]2[C@H](C)O[C@H](O[C@@H]3[C@H](C)O[C@H](O[C@@H]4CC[C@@]5(C)[C@@H](CC[C@]6(C)[C@]5(C)C[C@H](O)[C@]5(C)[C@@H](C7=CC(=O)OC7)CC[C@@]56O)C4)C[C@@H]3O)C[C@@H]2O)O[C@@H](C)[C@H]1O[C@H]1O[C@@H](CO)[C@@H](O)[C@@H](O)[C@@H]1O`, the AC50 result was “inactive”.

Regarding `CN1C(=O)C(=Cc2ccc(N3CCCCC3)o2)C(=O)N(C)C1=S`, the AC50 result was “inactive”.

On to `CC[C@@H]1CN2CCc3cc(OC)c(OC)cc3[C@H]2C[C@@H]1C[C@@H]1NCCc2cc(OC)c(OC)cc21`, for which the AC50 result was “inactive”.

Consider `CCNC[C@H](O)c1cccc(O)c1`, for which the AC50 result was “inactive”.

Consider `CN(C)[C@H]1C(=O)C(C(N)=O)=C(O)[C@]2(O)C(=O)C3=C(O)c4c(O)cccc4[C@@](C)(O)[C@H]3C[C@@H]12`, for which the AC50 result was “inactive”.

The values above are taken from PubChem BioAssay AID1851 (National Center for Advancing Translational Sciences (NCATS), 2009).
